38 compounds from PubChem BioAssay (NCATS) can be followed below.

The structures appear in SMILES notation. Results filed as inconclusive are left out. Where a call stands in place of a potency, no number is given. Activity calls are given as the source filed them. Calls come from the whole dose curve; as a rule, active = well fitted curve in the direction sought with a large enough effect; inconclusive = small, poorly fitted or top-dose-only effect, or another doubt; inactive = no such curve, though single readings can be large; an effect the other way counts as inactive or inconclusive.
Potency is the fitted concentration of half-maximal effect.

Sequence of Glutaminase kidney isoform, mitochondrial (Homo sapiens) (O94925 whole entry, looked up, canonical isoform): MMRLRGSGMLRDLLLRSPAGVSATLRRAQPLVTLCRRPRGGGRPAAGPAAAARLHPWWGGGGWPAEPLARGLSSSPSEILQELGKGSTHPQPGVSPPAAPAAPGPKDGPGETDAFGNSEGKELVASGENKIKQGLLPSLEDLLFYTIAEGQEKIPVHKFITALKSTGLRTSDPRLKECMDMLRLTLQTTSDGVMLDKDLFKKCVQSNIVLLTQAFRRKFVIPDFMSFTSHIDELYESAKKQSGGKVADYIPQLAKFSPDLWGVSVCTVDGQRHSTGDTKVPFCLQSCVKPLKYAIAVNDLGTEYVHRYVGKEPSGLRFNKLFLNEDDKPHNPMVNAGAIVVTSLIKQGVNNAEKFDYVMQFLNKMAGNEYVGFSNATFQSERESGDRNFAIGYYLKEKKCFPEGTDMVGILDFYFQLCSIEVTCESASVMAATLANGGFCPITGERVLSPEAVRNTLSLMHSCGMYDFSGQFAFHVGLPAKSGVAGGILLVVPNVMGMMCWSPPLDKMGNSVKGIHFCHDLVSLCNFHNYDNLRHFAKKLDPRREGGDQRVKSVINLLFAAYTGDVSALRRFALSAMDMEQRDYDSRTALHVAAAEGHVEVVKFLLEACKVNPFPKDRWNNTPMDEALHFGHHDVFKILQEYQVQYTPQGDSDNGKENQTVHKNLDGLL
Sequence of Voltage-gated inwardly rectifying potassium channel KCNH2 (Homo sapiens) (Q12809 whole entry, looked up): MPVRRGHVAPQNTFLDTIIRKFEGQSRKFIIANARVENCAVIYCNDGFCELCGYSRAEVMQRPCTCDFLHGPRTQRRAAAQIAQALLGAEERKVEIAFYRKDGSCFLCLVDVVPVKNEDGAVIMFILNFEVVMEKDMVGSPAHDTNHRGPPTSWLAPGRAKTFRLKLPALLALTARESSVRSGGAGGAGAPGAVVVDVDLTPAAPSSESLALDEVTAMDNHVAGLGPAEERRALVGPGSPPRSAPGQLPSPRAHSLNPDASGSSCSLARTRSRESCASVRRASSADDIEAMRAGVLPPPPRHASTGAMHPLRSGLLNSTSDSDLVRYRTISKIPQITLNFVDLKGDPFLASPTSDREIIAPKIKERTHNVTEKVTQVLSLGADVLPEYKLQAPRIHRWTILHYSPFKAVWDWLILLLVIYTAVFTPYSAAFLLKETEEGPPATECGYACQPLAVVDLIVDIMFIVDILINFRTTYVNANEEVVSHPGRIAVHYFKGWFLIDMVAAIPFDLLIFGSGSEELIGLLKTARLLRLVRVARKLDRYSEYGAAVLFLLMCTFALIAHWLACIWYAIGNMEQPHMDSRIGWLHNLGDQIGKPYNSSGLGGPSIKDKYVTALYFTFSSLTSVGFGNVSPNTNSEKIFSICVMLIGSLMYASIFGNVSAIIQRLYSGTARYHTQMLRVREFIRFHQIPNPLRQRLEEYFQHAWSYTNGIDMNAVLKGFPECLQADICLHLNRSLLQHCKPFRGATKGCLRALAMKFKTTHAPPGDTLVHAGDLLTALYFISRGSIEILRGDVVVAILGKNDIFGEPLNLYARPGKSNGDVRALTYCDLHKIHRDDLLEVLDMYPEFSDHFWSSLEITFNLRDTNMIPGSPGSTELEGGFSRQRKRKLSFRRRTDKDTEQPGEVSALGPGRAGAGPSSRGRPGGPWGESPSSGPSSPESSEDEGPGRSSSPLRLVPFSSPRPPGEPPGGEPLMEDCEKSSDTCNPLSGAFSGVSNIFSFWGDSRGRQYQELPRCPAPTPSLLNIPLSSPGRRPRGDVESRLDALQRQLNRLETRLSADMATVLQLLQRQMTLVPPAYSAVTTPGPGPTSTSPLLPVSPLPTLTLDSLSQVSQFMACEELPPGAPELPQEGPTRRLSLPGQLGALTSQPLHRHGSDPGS

One assay has as its target Voltage-gated inwardly rectifying potassium channel KCNH2 (Homo sapiens) (UniProt Q12809). Kind of assay: qHTS Assay for Small Molecule Inhibitors of the Human hERG Channel Activity (AID 588834).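 Note: lower thallium flux fluorescence means stronger hERG block; nearly all actives have a fitted effect of over 50% in size.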 The following applies: U2OS BacMam hERG, FluxOR thallium flux fluorescence; series mostly up to 46.1 µM. The essentials: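 hERG-BacMam U2OS, 2000 cells/well; 0.7X FluxOR loading 1 hr RT dark; cpd ~10 min 37 °C; stim buffer; FDSS fluorescence 2 min @ 1 s; AC50 Hill fit.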
For orientation: qHTS replaces the single test concentration by a dilution series.
`Cn1c(=O)[nH]c2ncn(C)c2c1=O`: the Potency entry was “inactive”.

For `N#CC(=C(\N)Sc1ccccc1N)/C(C#N)=C(/N)Sc1ccccc1N`, the Potency result was “inactive”.

In the case of `O=C(O)Cc1c[nH]c2ccc(O)cc12`, the Potency result is “inactive”.

As for `CCCN(CCc1ccccc1)C1CCc2c(O)cccc2C1` (stereo not given), the Potency was 355 nM (active).

In the case of `CN(C)S(=O)(=O)c1ccc2c(c1)/C(=C/c1cc3c([nH]1)CCCC3)C(=O)N2`, the Potency is 7940 nM (active).

Consider `CN(C)C(=O)/N=N/C(=O)N(C)C`, for which the Potency result is “inactive”.

For `CC(=O)C(C)=O`, the Potency result is “inactive”.

For the compound `CSC(=N)N`, the Potency entry is “inactive”.

Consider `O=C(O)c1cc2cc(F)ccc2[nH]1`, for which the Potency result is “inactive”.

As for `CCN(CC)CCOC(=O)c1cc(Cl)c(N)cc1OC`, the Potency result was “inactive”.

In the case of `COc1cccc(OC)c1OCCNCC1CSc2ccccc2O1` (stereo not given), the Potency is 1410 nM (active).

Turning to `N=C(N)SCCc1cnc[nH]1`, the Potency entry is “inactive”.

Regarding `Cc1ccc([N+](=O)[O-])cc1S(=O)(=O)N(C)C`, the Potency result was “inactive”.

In the case of `CNc1cc(NS(=O)(=O)c2ccc(N)cc2)nc(NC)n1`, the Potency entry is “inactive”.

For `N=C(N)c1ccc(N)cc1`, the Potency entry was “inactive”.

With `CCn1c(=O)[nH]c2cc(Cl)c(Cl)cc21`, the Potency result was “inactive”.

With `Cn1c(=O)c2[nH]c(C3CCCC3)nc2n(C)c1=O`, the Potency result was “inactive”.

On to `OCC1NCC(O)C(O)C1O` (stereo not given), for which the Potency result was “inactive”.

On to `Nc1ccc(-c2ccc3ccccc3n2)cc1`, for which the Potency entry is “inactive”.

In the case of `CC(=O)NNC(=O)N1Cc2ccccc2Oc2ccc(Cl)cc21`, the Potency entry was “inactive”.

On to `O=C(O)C1CCNCC1`, for which the Potency result was “inactive”.

In the case of `COc1ccccc1N1CCN(CCCCNC(=O)c2ccc3ccccc3c2)CC1`, the Potency was 1120 nM (active).

As to `c1ccc2nc(C3=NCCN3)ccc2c1`, the Potency result is “inactive”.

Regarding `CCN1C(=O)C=CC1=O`, the Potency entry was “inactive”.

Take `CC(N)(Cc1ccc(O)cc1)C(=O)O` (stereo not given): the Potency entry was “inactive”.

Consider `N[C@H](C(=O)O)[C@H](O)C(=O)O`, for which the Potency entry is “inactive”.

As to `C=CC[C@H](N)C(=O)O`, the Potency result is “inactive”.

As to `C[N+](C)(C)CC=O`, the Potency result was “inactive”.

With `CCCCCC(O)CCCC(=O)O` (stereo not given), the Potency result was “inactive”.

As for `C=CC1(C)CC(=O)C2(O)C(C)(O1)C(OC(C)=O)C(O)C1C(C)(C)CCC(O)C12C` (stereo not given), the Potency entry was “inactive”.

In the case of `CC(N)=NCCCC[C@@H](N)C(=O)O`, the Potency result is “inactive”.

Regarding `COC(=O)C1=C(C)NC(C)=C([N+](=O)[O-])C1c1ccccc1C(F)(F)F` (stereo not given), the Potency entry is “inactive”.

Turning to `O=C1OC(=O)C2C3CCC(O3)C12` (stereo not given), the Potency entry is “inactive”.

Take `N#Cc1cc2nc(O)c(O)nc2cc1[N+](=O)[O-]`: the Potency entry was “inactive”.

In the case of `C[C@@]1(C2CCCC2)Cc2cc(OCC(=O)O)c(Cl)c(Cl)c2C1=O`, the Potency entry was “inactive”.

Turning to `COc1ccccc1N1CCN(CCCNc2c(C)c(=O)n(C)c(=O)n2C)CC1`, the Potency result is “inactive”.

Take `NC(=O)CC[C@H](N)C(=O)O`: the Potency result is “inactive”.

Regarding `O=C(O)C1CCCNC1` (stereo not given), the Potency result is “inactive”.

The next assay has as its target Glutaminase kidney isoform, mitochondrial (Homo sapiens) (UniProt O94925). Kind of assay: qHTS for Inhibitors of Glutaminase (GLS): LOPAC Validation (AID 624146). Note: nearly all actives have a fitted effect of over 60% in size. The conditions noted are these: glutaminase enzyme activity inhibition; series mostly up to 46.1 µM. The essentials: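 Compounds were pin-transferred onto hKGA, after which L-glutamine (1 mM solution) and a detection mix of glutamate oxidase, HRP and Amplex Red were added. Initial and 30 min RT fluorescence reads were collected.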
As to `Cn1c(=O)[nH]c2ncn(C)c2c1=O`, the Potency entry is “inactive”.

With `N#CC(=C(\N)Sc1ccccc1N)/C(C#N)=C(/N)Sc1ccccc1N`, the Potency was 12600 nM (active).

For `O=C(O)Cc1c[nH]c2ccc(O)cc12`, the Potency is 1580 nM (active).

As for `CN(C)S(=O)(=O)c1ccc2c(c1)/C(=C/c1cc3c([nH]1)CCCC3)C(=O)N2`, the Potency entry was “inactive”.

Consider `CN(C)C(=O)/N=N/C(=O)N(C)C`, for which the Potency entry is “inactive”.

Take `CC(=O)C(C)=O`: the Potency result was “inactive”.

`CSC(=N)N`: the Potency result is “inactive”.

As for `O=C(O)c1cc2cc(F)ccc2[nH]1`, the Potency entry is “inactive”.

For `CCN(CC)CCOC(=O)c1cc(Cl)c(N)cc1OC`, the Potency result is “inactive”.

`COc1cccc(OC)c1OCCNCC1CSc2ccccc2O1` (stereo not given): the Potency entry was “inactive”.

Regarding `N=C(N)SCCc1cnc[nH]1`, the Potency result was “inactive”.

Regarding `Cc1ccc([N+](=O)[O-])cc1S(=O)(=O)N(C)C`, the Potency entry is “inactive”.

Consider `CNc1cc(NS(=O)(=O)c2ccc(N)cc2)nc(NC)n1`, for which the Potency entry is “inactive”.

As for `N=C(N)c1ccc(N)cc1`, the Potency result is “inactive”.

`CCn1c(=O)[nH]c2cc(Cl)c(Cl)cc21`: the Potency entry was “inactive”.

For the compound `Cn1c(=O)c2[nH]c(C3CCCC3)nc2n(C)c1=O`, the Potency entry was “inactive”.

As for `OCC1NCC(O)C(O)C1O` (stereo not given), the Potency result is “inactive”.

Regarding `Nc1ccc(-c2ccc3ccccc3n2)cc1`, the Potency entry is “inactive”.

For `CC(=O)NNC(=O)N1Cc2ccccc2Oc2ccc(Cl)cc21`, the Potency result is “inactive”.

With `O=C(O)C1CCNCC1`, the Potency result was “inactive”.

Regarding `COc1ccccc1N1CCN(CCCCNC(=O)c2ccc3ccccc3c2)CC1`, the Potency entry is “inactive”.

`c1ccc2nc(C3=NCCN3)ccc2c1`: the Potency result was “inactive”.

`CCN1C(=O)C=CC1=O`: the Potency entry was “inactive”.

For `CC(N)(Cc1ccc(O)cc1)C(=O)O` (stereo not given), the Potency result was “inactive”.

As for `N[C@H](C(=O)O)[C@H](O)C(=O)O`, the Potency result is “inactive”.

With `C=CC[C@H](N)C(=O)O`, the Potency entry was “inactive”.

Consider `C[N+](C)(C)CC=O`, for which the Potency entry was “inactive”.

On to `CCCCCC(O)CCCC(=O)O` (stereo not given), for which the Potency result was “inactive”.

With `C=CC1(C)CC(=O)C2(O)C(C)(O1)C(OC(C)=O)C(O)C1C(C)(C)CCC(O)C12C` (stereo not given), the Potency result was “inactive”.

Consider `CC(N)=NCCCC[C@@H](N)C(=O)O`, for which the Potency result was “inactive”.

Take `COC(=O)C1=C(C)NC(C)=C([N+](=O)[O-])C1c1ccccc1C(F)(F)F` (stereo not given): the Potency entry was “inactive”.

For `O=C1OC(=O)C2C3CCC(O3)C12` (stereo not given), the Potency result was “inactive”.

On to `N#Cc1cc2nc(O)c(O)nc2cc1[N+](=O)[O-]`, for which the Potency entry is “inactive”.

Regarding `C[C@@]1(C2CCCC2)Cc2cc(OCC(=O)O)c(Cl)c(Cl)c2C1=O`, the Potency result was “inactive”.

As for `COc1ccccc1N1CCN(CCCNc2c(C)c(=O)n(C)c(=O)n2C)CC1`, the Potency result was “inactive”.

For `NC(=O)CC[C@H](N)C(=O)O`, the Potency result was “inactive”.

Turning to `O=C(O)C1CCCNC1` (stereo not given), the Potency entry was “inactive”.
